# The panel holds about 83,000 compounds, 20% with a hit somewhere; the sample as a whole holds those more often.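 The test compound was applied at a single concentration to cells in 96-well plates for 48 hours, and percent growth was recorded.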 Unmarked numbers belong to inactive results. Activity calls are given as the source filed them.
# Test system: EKVX NSCLC
# Assay: NCI-60 one-dose screen, 48 h (100 = growth as untreated, 0 = no growth, -100 = all killed)
# Conditions: 10 µM
# Method: Growth inhibition of the EKVX human Non-Small Cell Lung tumor cell line is measured as a screen for anti-cancer activity. Cells are grown in 96 well plates and exposed to the test compound for 48 hours. Compounds are tested at a single concentration, which is 10^-5 M for most compounds. The reported endpoint is percent growth (GI% or GIPRCNT), where numbers from 0 - 100% represent growth inhibition, and numbers from -100% - 0 represent cell death. For example, a value of 40 represents 60% growth inhibition. A value of 0 means no net growth occurred over the course of the experiment. A value of -40 indicates 40% of cells at the beginning of the experiment died by the end of the experiment. A value of -100 means all cells are dead at the end of the experiment.
# NCI-60 Human Tumor Cell Lines Screen was performed using the standard one-dose NCI protocol, which is described in more detail at https://dtp.cancer.gov/discovery_development/nci-60/default.htm.
# Compounds with GIPRCNT values below 10 were considered active. Activity score was based on GIPRCNT using the following formula: […]
# Score is 0 for GIPRCNT values of 100 or above, 50 for GIPRCNT values of 0, and 100 for GIPRCNT values of -100.
row,SMILES,growth
1,C[C@H]1[C@@H](CC(=O)N[C@@H](Cc2coc3ccccc23)B(O)O)O[C@@H]2OC3(C)CC[C@H]4[C@H](C)CC[C@@H]1[C@@]24OO3,7.62% (active)
2,CC1=C(CCC=NNC(N)=O)C2=C(C)C3(CC3)[C@@](C)(O)C(=O)C2=C1,-25.1% (active)
3,O=C(NC([Se])=NC1CCCCC1)c1ccccc1,19%
4,COc1ccc(/C=C/C(=O)c2nc3ccccc3n2Cc2ccc(Br)cc2)cc1,52.5%
5,CC(C)N=C([Se])NC(=O)c1cccs1,14.7%
6,C#CCCCN(CCNc1ccnc2cc(Cl)ccc12)C(=O)CCC(=O)O[C@@H]1O[C@@H]2OC3(C)CC[C@H]4[C@H](C)CC[C@@H]([C@H]1C)[C@@]24OO3,42.3%
7,COc1cc(OC)c(/C=C/C(=O)c2nc3ccccc3n2Cc2ccc(F)cc2)c(OC)c1,73.5%
8,O=C(/C=C/c1ccc(Br)cc1)c1nc2ccccc2n1Cc1ccc(Br)cc1,1.19% (active)
9,O=C(/C=C/c1ccc(Cl)cc1)c1nc2ccccc2n1Cc1ccc(Br)cc1,39.9%
10,O=C(NC([Se])=NC1CCCCC1)c1ccc2c(c1)OCO2,56.8%
11,O=C(/C=C/c1ccccc1)c1nc2ccccc2n1Cc1ccc(Br)cc1,-89.2% (active)
12,CC[C@]12C=CCN3CC[C@@]4(c5ccc(OC)cc5N(C)[C@H]4[C@@](O)(C(=O)OC)[C@@H]1OC(=O)CCCC[P+](c1ccc(C)cc1)(c1ccc(C)cc1)c1ccc(C)cc1)[C@@H]32,-93.8% (active)
13,COC(=O)C[C@](O)(CCC(C)C)C(=O)O[C@@H]1C(OC)=C[C@]23CCCN2CCc2cc4c(cc2[C@H]13)OCO4,-23.9% (active)
14,O=C(/C=C/c1ccc(Cl)cc1)c1nc2ccccc2n1Cc1ccc(F)cc1,20.4%
15,CC[C@]12C=CCN3CC[C@@]4(c5ccc(OC)cc5N(C)[C@H]4[C@@](O)(C(=O)OC)[C@@H]1OC(=O)CCC[P+](C1CCCCC1)(C1CCCCC1)C1CCCCC1)[C@@H]32,15.4%
16,CC[C@]12C=CCN3CC[C@@]4(c5ccc(OC)cc5N(C)[C@H]4[C@@](O)(C(=O)OC)[C@@H]1OC(=O)CCC[P+](c1ccc(C)cc1)(c1ccc(C)cc1)c1ccc(C)cc1)[C@@H]32,-94.7% (active)
17,CC(C)N=C([Se])NC(=O)c1ccccc1,-56.8% (active)
18,O=C(NCCCCC(c1ccc(F)cc1)c1ccc(F)cc1)Nc1ccc([N+](=O)[O-])c(C(F)(F)F)c1,4.51% (active)
19,O=C(/C=C/c1cccc(Br)c1)c1nc2ccccc2n1Cc1ccc(F)cc1,20.1%
20,C[C@H]1[C@H](OC(=O)CCC(=O)Nc2cnccn2)O[C@@H]2OC3(C)CC[C@H]4[C@H](C)CC[C@@H]1[C@@]24OO3,38.4%

row,SMILES,growth
1,C=CC[Se]C(=O)c1ccc(C(=O)[Se]CC=C)s1,-89.2% (active)
2,CC(=C\C(=O)Oc1ccc2c3c1OC1C(O)CCC4(O)C(C2)N(CC2CCC2)CCC314)/C=C1\CCCc2ccccc21 (stereo not given),49.7%
3,C#CC[Se]C(=O)c1ccc2n[se]nc2c1,13.8%
4,C[C@H]1[C@@H](Oc2ccc(-c3cn(-c4ccnc5cc(Cl)ccc45)nn3)cc2)O[C@@H]2OC3(C)CC[C@H]4[C@H](C)CC[C@@H]1[C@@]24OO3,29.7%
5,C[C@H]1[C@H](OC(=O)CCC(=O)N(CCCc2cn(-c3ccc(CN4CCOCC4)cc3)nn2)CCNc2ccnc3cc(Cl)ccc23)O[C@@H]2OC3(C)CC[C@H]4[C@H](C)CC[C@@H]1[C@@]24OO3,49%
6,CCOC(=O)C1=C(Nc2ccccc2)C(=O)OC12C(=O)Nc1ccccc12 (stereo not given),95.2%
7,CC(C)C[C@H](NC(=O)CNC(=O)C[C@H]1O[C@@H]2OC3(C)CC[C@H]4[C@H](C)CC[C@@H]([C@H]1C)[C@@]24OO3)B(O)O,26.7%
8,COc1cc2cc(C(=O)N3C[C@@H](CCl)c4c3cc(OC(=O)N3CCN(C(=O)CCC(=O)N5CCN(C)CC5)[C@@H]5CSSC[C@@H]53)c3ccccc43)[nH]c2c(OC)c1OC,-84.6% (active)
9,CC12OOC(C)(OO1)C2CCC(=O)OCCNc1ccnc2cc(Cl)ccc12 (stereo not given),-60.6% (active)
10,C=CC[Se]C(=O)c1cncc(C(=O)[Se]CC=C)c1,-97.9% (active)
11,O=C(/C=C/c1cccc(Br)c1)c1nc2ccccc2n1Cc1ccc(Br)cc1,-54.8% (active)
12,COc1cc(OC)c(S(=O)(=O)N(CCCl)CCCl)cc1C(=O)/C=C/c1ccc(C)cc1,89.5%
13,CC1=C(CCC=O)C2=C(C)C3(CC3)[C@@](C)(O)C(=O)C2=C1,-81.6% (active)
14,COP(=O)(CC(F)(F)C(F)(F)F)OC,81.1%
15,COc1cc2cc(C(=O)N3C[C@@H](CCl)c4c3cc(OC(=O)N3CCN(C)[C@@H]5CSSC[C@@H]53)c3ccccc43)[nH]c2c(OC)c1OC,-56.1% (active)
16,COc1cc2cc(C(=O)N3C[C@@H](CCl)c4c3cc(OC(=O)N3CCN(C)[C@@H]5CSSC[C@H]53)c3ccccc43)[nH]c2c(OC)c1OC,-86.3% (active)
17,COC(=O)c1ccc(-n2cc(CCCN(CCNc3ccnc4cc(Cl)ccc34)C(=O)CCC(=O)O[C@@H]3O[C@@H]4OC5(C)CC[C@H]6[C@H](C)CC[C@@H]([C@H]3C)[C@@]46OO5)nn2)cc1,49.4%
18,COCCOCCOCCOc1ccc(-n2cc(-c3ccc(O[C@H]4O[C@@H]5OC6(C)CC[C@H]7[C@H](C)CC[C@@H]([C@H]4C)[C@@]57OO6)cc3)nn2)cc1,26.7%
19,CC[C@@]12CC(C(=O)OC)=C3Nc4cc5c(cc4[C@@]34CCN(C[C@H]3O[C@H]31)[C@@H]24)[C@@H]1[C@H](O5)[C@@H](O)[C@@]2(CC)CC(C(=O)OC)=C3Nc4cc(OC)ccc4[C@@]34CCN1[C@@H]24,31.3%
20,O=C(/C=C/c1ccccc1)c1nc2ccccc2n1Cc1ccc(F)cc1,-60.5% (active)
